A selection: hits, their analogues and other compounds. The true share with any hit is near 3.1%.
INS-1E GSIS act: GLuc luminescence reporter in INS-1E cells, primary screen for activators of glucose-dependent secretion of insulin; activation, % at 16.6 µM; INS-1E GLuc reporter insulin secretion, 2-3 h; 370,000 compounds, 0.61% hits; AID 743287;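 active = lowest replicate activation of at least 40%, so every replicate reaches that level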
EWS-Fli block: EWS/Fli transcriptional activity inhibition | A673 NR0B1-luciferase reporter, viability-normalised | inhibition, % at 12.6 µM | 350,000 compounds, 0.67% hits;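 active = mean inhibition of at least 50% after viability correction, with every replicate also passing that limit; inconclusive = mean reaches 50% but only one of two replicates passes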;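 also: firefly luciferase signal divided by Alamar Blue viability fluorescence both relative to DMSO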
miR122 inh: blocks miR-122 activity in Huh7 sensor cells; AID 602342; activation (reporter increase), % at 12.5 µM; 340,000 compounds, 0.3% hits; Huh7 miR-122 Renilla luciferase sensor, 48 h; neutral wells = 0, positive control = 100;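 active = mean replicate activation score at least 90 and every replicate individually at or above 90; inconclusive = only one of the two criteria met; inactive = neither criterion met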;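 also: higher luciferase means less miR-122 activity so hits act as miR-122 inhibitors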
C2C12 statin: suppression of simvastatin myotoxicity | C2C12 myotubes + simvastatin, ATP luminescence, 48 h; scaled: DMSO 0, geranylgeraniol control 100 | rescue of ATP level, % at 7.49 µM | 330,000 compounds, 0.78% hits | AID 602340;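 active = mean ATP rescue above about 67%, or every replicate alone reaching that limit, limit read from the data, passing the limit was not always enough; inconclusive = no clear call, values can overlap the other calls; inactive = mean under the limit and some replicate under it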;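 also: myotubes were challenged with 10 µM simvastatin during compound exposure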
PAX8 reporter: lowers PAX8-driven luciferase in RMG-I cells. RMG-I TPO-luciferase reporter, SteadyGlo, 24 h. inhibition, % at 12.6 µM. 360,000 compounds, 1.2% hits;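 active = mean replicate inhibition at least 60% with every replicate also reaching 60%; inconclusive = only one of the two criteria is met; inactive = mean below 60% and not all replicates reaching 60%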;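 also: luciferase light reporting Pax8 driven TPO promoter activity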
HIV Env fusion: blocks HIV Env-driven cell-cell fusion; HeLa-JRFL Env/CEM21 cell fusion, luciferase; inhibition, % at 12.3 µM; 360,000 compounds, 1.1% hits;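 active = mean replicate inhibition score of at least 50 and every replicate individually at or above 50; inconclusive = only one of the two criteria met; inactive = mean below 50 and not all replicates reaching 50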
DNA binder FP: binds DNA displacing acridine orange; shares compounds with EWS-Fli block; salmon sperm DNA acridine orange fluorescence polarization; AC35, µM (highest dose often 68 µM); 640 compounds, 2% hits;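 active = fitted curve reaches a 35% signal fall AC35 below twice the sample's top valid tested dose, actives reach about 48 µM in these data; inactive = the rest, including activity in the rising direction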;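 also: lower polarization ratio signals compound binding to DNA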
Each line names hits and unclear results; the compound was inactive in the other large screens (follow-up assays come after a bar, where shown); ! = not active in a repeat.

CN1C/C(=C/c2ccsc2)C(=O)/C(=C/c2ccsc2)C1	EWS-Fli block 61 | DNA binder FP inactive
CCOc1ccc(S(=O)(=O)N2CCCC(C(=O)NCc3ccco3)C2)cc1 (stereo not drawn)	none (no result: EWS-Fli block, miR122 inh, C2C12 statin)
O=C(C1CC1)N1C[C@@H]2N[C@H](C1)C2c1ccc(/C=C/c2ccccc2)cc1 (stereo partly drawn)	EWS-Fli block 53! (no result: miR122 inh, C2C12 statin, HIV Env fusion) | DNA binder FP inactive
Cc1ccccc1NC(=O)C(=Cc1ccc(C(=O)O)cc1)C(=O)Nc1ccccc1C	EWS-Fli block 54, PAX8 reporter 109 (no result: miR122 inh, C2C12 statin) | DNA binder FP inactive
C[C@H](CO)N1C[C@H](C)[C@H](CN(C)Cc2ccc(Oc3ccccc3)cc2)Oc2ccc(NC(=O)Cn3cnnn3)cc2CC1=O	EWS-Fli block 54 | DNA binder FP inactive
CN(C)c1ccc(C=c2c3ccccc3n3c2c2c([n+]3C)CCCC2)cc1	EWS-Fli block 53, PAX8 reporter 91 | DNA binder FP 6.5µM
CC(Oc1cccc(Cl)c1)C(=O)NCCCCc1ccccc1 (stereo not drawn)	EWS-Fli block 87.4 (no result: miR122 inh, C2C12 statin) | DNA binder FP inactive
Cc1ccc(S(=O)(=O)Nc2ccc3c(c2)C(=O)N([C@H](C)CO)C[C@H](C)[C@@H](CN(C)Cc2ccc(C(F)(F)F)cc2)OCCCC[C@H](C)O3)cc1	EWS-Fli block 69, PAX8 reporter 97 (no result: C2C12 statin) | DNA binder FP inactive
CCN1CCS/C1=C\C=C\C1=[N+](CC)CCS1	EWS-Fli block 52.7, PAX8 reporter 76.1 | DNA binder FP inactive
CCOc1ccc(NCc2cccn2-c2nnc(N3CCC(C(=O)NCCCN4CCCCC4C)CC3)s2)cc1 (stereo not drawn)	none
CN(C)c1ccc2c(c1)[C@@H]1C[C@@H](CC(=O)NCc3ccc(Oc4ccccc4)cc3)O[C@H](CO)[C@@H]1O2	EWS-Fli block 52.5 | DNA binder FP inactive
O=C1c2ccccc2C(=O)c2cc(N3CCCCC3)ccc21	EWS-Fli block 83 (no result: miR122 inh) | DNA binder FP inactive
CN=c1scc(-c2ccccc2F)n1/N=C/c1ccc(O)c(O)c1O	EWS-Fli block 56, PAX8 reporter 83 | DNA binder FP inactive
COc1ccc(-c2c(C#N)c(N)nc3c2c(=O)n(C)c(=O)n3C)cc1	none (no result: INS-1E GSIS act, EWS-Fli block, PAX8 reporter, HIV Env fusion)
COc1cc2c(cc1NC(=O)CN(C)Cc1ccc(OC)c(OC)c1)oc1ccccc12	EWS-Fli block 53 (no result: miR122 inh, C2C12 statin) | DNA binder FP inactive
CCCCc1c(-c2ccccc2OC)ncn1Cc1ccc(C(C)(C)C)cc1	EWS-Fli block 62.3, PAX8 reporter 71.6 (no result: INS-1E GSIS act, miR122 inh, C2C12 statin) | DNA binder FP inactive
C[C@@H]1CCCCO[C@H](CN(C)Cc2ccc(C(=O)Nc3ccccc3N)cc2)[C@@H](C)CN([C@H](C)CO)C(=O)c2cc(NS(=O)(=O)c3ccc(Cl)cc3)ccc2O1	EWS-Fli block 61 (no result: C2C12 statin) | DNA binder FP inactive
Cc1ccc(S(=O)(=O)N[C@@H]2C=C[C@@H](CC(=O)N3CCN(c4ccccc4)CC3)O[C@@H]2CO)cc1	none (no result: miR122 inh)
CCS(=O)(=O)c1nc(S(=O)(=O)c2ccc(C)cc2)c(N2CCCC2)s1	none
CCCNC(=O)N1C[C@H](O)COC[C@H]2O[C@H](CC(=O)N3CCOCC3)CC[C@@H]21	none (no result: HIV Env fusion)
CCCCC(=O)NC(c1cccc([N+](=O)[O-])c1)c1ccc2cccnc2c1O (stereo not drawn)	none
O=C(Nc1ccc2c(c1)OCO2)N1C[C@@H]2N[C@H](C1)C2c1ccc(C=Cc2ccccc2)cc1 (stereo partly drawn)	INS-1E GSIS act 89!, EWS-Fli block 65! (no result: miR122 inh, C2C12 statin, HIV Env fusion) | DNA binder FP inactive
COc1cccc(CN2CCC2(C)C(=O)Nc2cccc3cccnc23)c1F (stereo not drawn)	EWS-Fli block 59.3 | DNA binder FP inactive
O=C(c1ccncc1)N1CC2(C1)[C@H](c1ccccc1)[C@@H](CO)N2C(=O)c1ccncc1	none (no result: miR122 inh, C2C12 statin, PAX8 reporter, HIV Env fusion)
COc1ccc(NC(=O)N(C)C[C@@H]2Oc3ccc(NC(=O)CCCCCC(=O)Nc4ccccc4N)cc3CC(=O)N([C@@H](C)CO)C[C@H]2C)cc1	none
Cc1c(N=Cc2cc(Br)cc(Br)c2O)cccc1C(=O)O	EWS-Fli block 74.3 (no result: miR122 inh, C2C12 statin) | DNA binder FP inactive
O=C(/C=C/c1ccc(Cl)cc1Cl)N(Cc1ccc(Cl)cc1)C1CCS(=O)(=O)C1 (stereo not drawn)	EWS-Fli block 70 (no result: C2C12 statin) | DNA binder FP inactive
CCCN(C)C[C@H]1Oc2cc(-c3cncnc3)ccc2S(=O)(=O)N([C@H](C)CO)C[C@H]1C	none (no result: miR122 inh, PAX8 reporter)
C/C=C/c1ccc2c(c1)[C@H]1[C@H](CCN1C(=O)C1CC1)[C@@H](CO)N2	none (no result: miR122 inh, C2C12 statin, PAX8 reporter, HIV Env fusion)
CC1(C)CC(=O)C2=C(C1)N1C(=C(C#N)C2c2ccccc2Cl)N=C(N)c2ccccc21 (stereo not drawn)	none
Oc1c(C(c2ccc(Cl)cc2)N2CCCC2)cc(Cl)c2cccnc12 (stereo not drawn)	EWS-Fli block 53, PAX8 reporter 70 (no result: miR122 inh, C2C12 statin) | DNA binder FP inactive
CC(=O)Nc1cc(C(=O)NCc2ccco2)ccc1Sc1ccc(F)cc1	EWS-Fli block 85.0 (no result: miR122 inh, C2C12 statin) | DNA binder FP inactive
COC(=O)C[C@H]1C[C@@H]2c3cc(NS(=O)(=O)c4ccc(F)cc4)ccc3O[C@@H]2[C@@H](CO)O1	none
CC(C)C(=O)Nc1ccc2c(c1)C(=O)N(C)[C@H]1CC[C@H](CC(=O)NCc3ccccc3F)O[C@@H]1CO2	none
Cc1ccc(S(=O)(=O)Nc2ccc3c(c2)C(=O)N([C@@H](C)CO)C[C@H](C)[C@@H](CN(C)Cc2ccc(C(F)(F)F)cc2)OCCCC[C@@H](C)O3)cc1	EWS-Fli block 55, PAX8 reporter 97 (no result: C2C12 statin) | DNA binder FP inactive
CCCNC(=O)C[C@H]1CC[C@@H]2[C@H](COC[C@@H](O)CN2Cc2ccncc2)O1	none (no result: HIV Env fusion)
Cc1ccc(S(=O)(=O)N2[C@H](CC(=O)OCc3ccccc3)OC[C@@H]2C(C)C)cc1	none (no result: miR122 inh, C2C12 statin)
O=c1ccc2[n+]([O-])c3ccc(O)cc3oc-2c1	EWS-Fli block 57, PAX8 reporter 81 (no result: miR122 inh, C2C12 statin) | DNA binder FP 14µM
C[C@@H]1CN([C@@H](C)CO)C(=O)c2cc(NS(=O)(=O)c3ccc(Cl)cc3)ccc2O[C@@H]1CN(C)Cc1ccc(C(=O)Nc2ccccc2N)cc1	EWS-Fli block 53 (no result: PAX8 reporter, HIV Env fusion) | DNA binder FP inactive
C[C@H]1CN([C@@H](C)CO)C(=O)c2cc(NC(=O)CCC(F)(F)F)ccc2O[C@@H]1CN(C)S(=O)(=O)c1cn(C)cn1	none (no result: PAX8 reporter, HIV Env fusion)
CC(=O)NC(NC(=S)Nc1ccc(N=Nc2ccccc2)cc1)C(Cl)(Cl)Cl (stereo not drawn)	none (no result: INS-1E GSIS act, EWS-Fli block)
CCOC(=O)c1ccc(NC(=O)N2CCN(C3CCCCC3)CC2)cc1	none (no result: EWS-Fli block, PAX8 reporter, HIV Env fusion)
O=C(O)c1ccc(N/N=C/c2ccc3c(c2)OCO3)cc1	EWS-Fli block 85.3, PAX8 reporter 88.1, HIV Env fusion 70.1 (no result: C2C12 statin) | DNA binder FP inactive

Source: PubChem BioAssay (Broad Institute)
